From the supplement of paper PMC13380429

Tested on: Vero E6 infected with SARS-CoV-2
Experiment: inhibition of SARS-CoV-2 cytopathic effect; higher = more antiviral protection, active = above 15
Settings: 48 h

Measured: inhibition of SARS-CoV-2 cytopathic effect

C=CC(=O)Nc1cccc(Nc2nc(Nc3ccc(Oc4ccnc(C(=O)NC)c4)cc3)ncc2F)c1
inactive: 1 nM -1.65% | 8.33 nM 1.5% | 100 nM 0.39% | 833.33 nM -1.84% | 10000 nM 9.86%

COc1cc2c(cc1-c1c(C)noc1C)ncc1[nH]c(=O)n([C@H](C)c3ccccn3)c12
inactive: 1 nM -7.87% | 8.33 nM -7.32% | 100 nM -3.13% | 833.33 nM 1.38% | 10000 nM -8.07%

O=C(O)c1ccccc1O [salicylic-acid]
inactive: 1 nM 1.59% | 8.33 nM -5.54% | 100 nM -2.37% | 833.33 nM 0.26% | 10000 nM 1.57%

Nc1nc(F)nc2c1ncn2[C@@H]1O[C@H](CO)[C@@H](O)[C@@H]1O [fludarabine]
inactive: 1 nM -1.26% | 8.33 nM -3.11% | 100 nM -2.43% | 833.33 nM 1.66% | 10000 nM -0.43%

CC(C)NCC(O)COc1cccc2ccccc12 (stereo not given) [propranolol]
inactive: 1 nM 0.19% | 8.33 nM 1.94% | 100 nM -0.637% | 833.33 nM -0.01% | 10000 nM -2.77%

CC(C)C1=C2[C@H]3CC[C@@H]4[C@@]5(C)CC[C@H](OC(=O)CC(C)(C)C(=O)O)C(C)(C)[C@@H]5CC[C@@]4(C)[C@]3(C)CC[C@@]2([C@@H](O)CN(CCN(C)C)Cc2ccc(Cl)cc2)CC1=O
inactive: 1 nM -0.51% | 8.33 nM 1.17% | 100 nM -0.05% | 833.33 nM 0.73% | 10000 nM -1.86%

NC(=O)OCC(COC(N)=O)c1ccccc1 [felbamate]
inactive: 1 nM 1.11% | 8.33 nM 3.53% | 100 nM -0.7% | 833.33 nM 1.06% | 10000 nM 0.03%

O=C(NCCN1CCC2(CC1)C(=O)NCN2c1cccc(F)c1)c1ccc2ccccc2c1
inactive: 1 nM 0.75% | 8.33 nM 3.53% | 100 nM 1.66% | 833.33 nM 1.45%
active: 10000 nM 83.1%

C[C@H]1NCc2cc(-c3ccc4c(=O)c(C(=O)O)cn(C5CC5)c4c3OC(F)F)ccc21 [garenoxacin]
inactive: 1 nM -4.16% | 8.33 nM -1.9% | 100 nM 1.67% | 833.33 nM 3.28% | 10000 nM 1.04%

CC1(C)CCC(C)(C)c2cc(Cn3cccn3)c(/C=C/c3ccc(C(=O)O)cc3)cc21 [palovarotene]
inactive: 1 nM 3.77% | 8.33 nM 1.22% | 100 nM 1.2% | 833.33 nM 0.58% | 10000 nM 2.48%

CCOC(=O)C(=O)Nc1cccc(OC)c1C(N)=O
inactive: 1 nM 6.62% | 8.33 nM 7.85% | 100 nM 6.88% | 833.33 nM 2.83% | 10000 nM -0.82%

CCOC(=O)[N-]c1c[n+](N2CCOCC2)no1 [molsidomine]
inactive: 1 nM -0.39% | 8.33 nM 1.12% | 100 nM 2.15% | 833.33 nM 1.58% | 10000 nM -0.19%

Cc1ccc2c(Br)cc(Br)c(OC(=O)c3ccccc3)c2n1 [broxaldine]
inactive: 1 nM 0.35% | 8.33 nM 0.53% | 100 nM 4.07% | 833.33 nM 5.01% | 10000 nM 11.5%

CCN1CCN(C(=O)Cc2ccc(Nc3ncc(F)c(Nc4ccc(C(=O)Nc5ccccc5Cl)cc4)n3)cc2)CC1 [aurora-a-inhibitor-i]
inactive: 1 nM -0.07% | 8.33 nM -0.73% | 100 nM -0.58% | 833.33 nM 0.9% | 10000 nM 4.49%

COCCN1CCC(C(=O)NO)(S(=O)(=O)c2ccc(Oc3ccc(OC(F)(F)F)cc3)cc2)CC1
inactive: 1 nM 3.42% | 8.33 nM 2.45% | 100 nM 2.99% | 833.33 nM 3.32% | 10000 nM 1.34%

CN(C)CCC=C1c2ccccc2C=Cc2ccccc21 [cyclobenzaprine]
inactive: 1 nM 0.3% | 8.33 nM 6.56% | 100 nM 3.92% | 833.33 nM -1.83% | 10000 nM -6.67%

C[C@]12CCC(=O)C=C1CC[C@@H]1[C@@H]2[C@@H](O)C[C@@]2(C)[C@H]1CC[C@]2(O)C(=O)COC(=O)CCC(=O)O [hydrocortisone-hemisuccinate]
inactive: 1 nM -3.36% | 8.33 nM -5.52% | 100 nM -5.26% | 833.33 nM -3.7% | 10000 nM -4.67%

O=C(NO)C1(CS(=O)(=O)c2ccc(Oc3ccc(Cl)cc3)cc2)CCOCC1
inactive: 1 nM -0.75% | 8.33 nM -2.34% | 100 nM 0.31% | 833.33 nM -0.91% | 10000 nM -11.7%
